Laboratory results published in PubChem BioAssay AID449762 (Southern Research Specialized Biocontainment Screening …, 2010).
The whole screen tested about 330,000 compounds, of which about 1,900 (0.58%) were called active. About 4% were inconclusive and are not listed. These entries were drawn from the full list. Potency and affinity values are given separately. A number with no mark means an inactive call. Cut-off read from the data, not from the text of the source: inconclusive = inhibition above about 70% without an active follow-up result; inactive = below that.

Assay: M. tuberculosis growth inhibition, HTS (AID 449762);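 note: bacterial growth assessed after seven days of incubation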
Details: M. tuberculosis H37Rv growth inhibition, 7H9 media; at 25 µM; active compounds read high
For `CCN(CC)c1ccc(C=NCCNS(=O)(=O)c2ccc(C)cc2)cc1`, the inhibition was -5.21%. `CCOc1cc(/C=N/Nc2nc3ccccc3[nH]2)cc(Br)c1OCC(=O)N(C)C` gave an inhibition of 54.1%. Compound `CCOc1cc(/C=C2\COc3ccccc3C2=O)ccc1OCC(=O)N(C)C` has an inhibition of 36.2%. `Nn1c(SCC(=O)Nc2ccccc2)nnc1C1CCCCC1` gave an inhibition of -4.13%. `CCO[C@H]1OC(C(=O)NC2CC2)=C[C@@H](c2csc3ccccc23)[C@@H]1CCCO` gave an inhibition of 2.79%. `O=C(CC1C(=O)NCCN1Cc1c(F)cccc1Cl)NC1CCCC1` (stereo not given) gave an inhibition of -8.1%. In the case of `O=[N+]([O-])c1cc(Cl)ccc1N1CCN(c2cccc(C(F)(F)F)c2)CC1`, the inhibition is reported as 12%. For `CN(C)CCCN(C(=O)c1ccc(S(=O)(=O)N2CCc3ccccc32)cc1)c1nc2ccc(Cl)cc2s1`, the inhibition was 6.05%. For `CN(C)CCCN(C(=O)c1ccc(S(=O)(=O)N2CCc3ccccc32)cc1)c1nc2ccc(F)cc2s1`, the inhibition was 2.5%. In the case of `COc1ccccc1NC(=S)N(Cc1ccc(C(=O)O)cc1)Cc1ccc(OC)c(OC)c1`, the inhibition is reported as 1.31%. `O=C(NCc1n[nH]c(=S)n1-c1ccc(F)cc1)c1ccc(S(=O)(=O)N2CCCCC2)cc1` gave an inhibition of 0.39%. Work on `Cc1ccc(CNC(=O)c2ccc(Cn3cc(-c4ccc(C)cc4)nc3-c3ccncc3)cc2)cc1` yielded an inhibition of 8.49%. `CCCNC(=O)c1ccc(Cn2cc(-c3ccc(OC)cc3)nc2C(C)N)cc1` (stereo not given) showed an inhibition of -9.06%. `O=C(NCCc1ccccc1Cl)C1CCC(=O)N(C2CCCCCC2)C1` (stereo not given) showed an inhibition of 4.37%. Work on `COc1cc(OC)cc(C(=O)NCCSC2CCCCC2)c1` yielded an inhibition of 1.7%. `C=CCc1ccccc1OCC(O)CN1CCN(c2ccc(C)cc2)CC1` (stereo not given) gave an inhibition of 8.24%. `O=C(c1cc2ccccc2[nH]1)N(Cc1cccnc1)CC1CCCN(C2CCCCC2)C1` (stereo not given) gave an inhibition of 58%. Work on `COC(=O)c1ccccc1C(=O)N(Cc1cccnc1)CC1CCCN(C2CCCCC2)C1` (stereo not given) yielded an inhibition of 2.83%. For `CCN(C(=O)c1ccccc1F)c1nc(-c2ccc(OC)cc2)cs1`, the inhibition was 5.39%. For `CCOC(=O)CCc1c(C)c2ccc(OCC(=O)OC(C)C)cc2oc1=O`, the inhibition was 26.9%. `CCc1c(C)c2ccc(OCC(N)=O)cc2oc1=O` showed an inhibition of 4.28%. `COCCCNc1nc2cc(OC)c(OC)cc2c2nc(-c3ccccc3)nn12` gave an inhibition of 13%. Compound `CCN(CC)CCCNc1nc2ccccc2c2nc(-c3ccncc3)nn12` has an inhibition of -0.63%. In the case of `CCCCCCCCCCCC(=O)N1CC(=O)NC(=O)C1`, the inhibition is reported as -0.85%. Work on `CC(C)CCN1CC(=O)N2[C@@H](Cc3c([nH]c4ccccc34)C2(C)C)C1=O` yielded an inhibition of 1.66%. With `c1ccc(Oc2nc(-c3cccnc3)nc3ccccc23)cc1` the inhibition was 13.2%. With `Cc1ccc(Oc2nc(-c3cccnc3)nc3ccccc23)c([N+](=O)[O-])n1` the inhibition was 3.26%. Work on `CCC(C)N1CCN(C(=O)Cc2ccccc2)CC1` (stereo not given) yielded an inhibition of 4.3%. Compound `Cc1cc(=O)oc2cc(OCC(=O)N3CCN(C(C)c4ccccc4)CC3)c(Cl)cc12` (stereo not given) has an inhibition of -5.58%. In the case of `Cc1ccc(NC(=O)CN(C)C(=O)c2cccc(S(=O)(=O)NCc3ccccc3)c2)cc1`, the inhibition is reported as 2.27%. `O=C(NCCc1ccccc1)c1ccc(CS(=O)Cc2ccc(Cl)cc2)o1` (stereo not given) showed an inhibition of 3.87%. `CCOc1ccc(CCNC(=O)c2ccc(CS(=O)Cc3ccc(Cl)cc3)o2)cc1` (stereo not given) showed an inhibition of -1.24%. `CCCn1c(N)cc(=O)n(CCC)c1=O` showed an inhibition of 8.69%. In the case of `Clc1ccccc1CN1CCN(c2ccccc2Cl)CC1`, the inhibition is reported as -2.43%. `c1coc(CNc2c3c(nc4ncnn24)CCCC3)c1` showed an inhibition of -6.82%. Compound `CN(C)CCCNc1c2c(nc3cc(-c4cccc(F)c4)nn13)CCC2` has an inhibition of 1.49%. `COc1cccc(-c2cc3nc4c(c(N5CCC6(CC5)OCCO6)n3n2)CCCC4)c1` gave an inhibition of 12.8%. Compound `Clc1cccc(-c2cc3nc4c(c(N5CCOCC5)n3n2)CCCC4)c1` has an inhibition of 58.9%. `C(=NCCCN1CCOCC1)c1ccc2c(c1)OCO2` gave an inhibition of -12.4%. `COc1cc(NC(=O)C23CC4CC(C2)CC(n2nnc(C)n2)(C4)C3)c(OC)cc1Cl` gave an inhibition of 2.98%. `COc1cc2cc(C(c3nnnn3C3CCCC3)N3CCc4ccccc43)c(=O)[nH]c2cc1OC` (stereo not given) gave an inhibition of 0.64%. Compound `CCC(C)(C)n1nnnc1C(c1cc2cc(OC)ccc2[nH]c1=O)N1CCc2ccccc21` (stereo not given) has an inhibition of 64.6%. `COc1ccc(CN2CCCC(C(=O)c3ccc(Cl)cc3)C2)cc1Cn1cccn1` (stereo not given) gave an inhibition of -5.07%. In the case of `COc1ccc(CN2CCCC(C(=O)c3cccc(OC(C)C)c3)C2)cc1Cn1cccn1` (stereo not given), the inhibition is reported as -6.67%. Work on `COC12C(COC(N)=O)C3=C(C(=O)C(C)=C(N)C3=O)N1CC1C2N1C` (stereo not given) yielded an inhibition of 100%. Compound `CCCNC1=C(C)C(=O)C2=C(C1=O)C(COC(N)=O)[C@]1(OC)C3NC3CN21` (stereo not given in full) has an inhibition of -1.51%. Work on `CC(=O)N1CCN(c2ccc(NC(=S)NC(=O)/C=C/c3ccccc3)cc2)CC1` yielded an inhibition of 1.44%. Work on `CCOC(=O)c1ccccc1N=Cc1c(O)c2ccccc2oc1=O` yielded an inhibition of 5.1%. `COC(=O)c1cc(N=Cc2c(O)c3ccccc3oc2=O)cc(C(=O)OC)c1` gave an inhibition of -16.3%. In the case of `Cn1c(/C=N/O)nc2ccccc21`, the inhibition is reported as -1.93%. Compound `CCOC(=O)c1ccc(N=Cc2nc(-c3ccccc3)oc2OC(C)=O)cc1` has an inhibition of 39.2%. `COc1ccc(C(O)c2ncc(C(F)(F)F)cc2Cl)cc1` (stereo not given) showed an inhibition of 12.8%. In the case of `Cc1cc(C(=O)N/N=C2\CC(=O)CC(C)(C)C2)c2ccccc2n1`, the inhibition is reported as 5.98%. For `COCCn1c(NCc2ccc(C)cc2)nc2c1c(=O)[nH]c(=O)n2C`, the inhibition was 2.2%. In the case of `COc1cccc(NC(=O)C2CCCO2)c1` (stereo not given), the inhibition is reported as 0.33%. Compound `CC(C)CC1Nc2ccc(C(=O)NCCCN3CCOCC3)cc2NC1=O` (stereo not given) has an inhibition of 7.57%. Compound `N#Cc1c(-c2ccc(Cl)cc2)ccn2nc(CCC(=O)O)nc12` has an inhibition of 0.53%. `CCc1nc2c(C#N)c(-c3ccc(Cl)cc3)ccn2n1` showed an inhibition of -11.1%. With `O=C(COC(=O)CNC(=O)c1cccc(OC(F)F)c1)NCc1ccc2c(c1)OCO2` the inhibition was 7.07%. Work on `Cc1ccc(NC(=O)c2cccc(-n3cnnn3)c2)cc1Cl` yielded an inhibition of 4.03%. With `CCN1CC(CN(C)Cc2nc(Cc3ccccc3)no2)CC1=O` (stereo not given) the inhibition was 3.14%. In the case of `O=C1c2ccccc2S(=O)(=O)c2cc(C(=O)N3CCN(c4ccccc4)CC3)ccc21`, the inhibition is reported as 4.82%. Work on `O=C1c2ccccc2S(=O)(=O)c2cc(C(=O)N3CCN(c4ccc(Cl)cn4)CC3)ccc21` yielded an inhibition of 14%. Compound `O=C(OCC(=O)N1CCCc2ccccc21)c1cccnc1Cl` has an inhibition of 0.07%. With `COC(=O)N/N=C/c1ccccc1` the inhibition was -2.71%. `COC(=O)N/N=C/c1ccccc1Cl` showed an inhibition of -1.15%. `COc1ccc(NC(=O)CSc2ccccc2)cc1S(=O)(=O)N1CCOCC1` gave an inhibition of 9.25%. Work on `CC(Nc1cc(N2CCN(C(=O)C(C)(C)C)CC2)ccc1[N+](=O)[O-])c1ccccc1` (stereo not given) yielded an inhibition of 6.58%. Work on `CCCCc1nnc(NC(=O)c2ccc(N3CCCC3=O)cc2)s1` yielded an inhibition of 0.88%. In the case of `CCOc1ccc(Nc2cc(C)nc(N3CCOCC3)n2)cc1`, the inhibition is reported as -6.87%. With `Cc1cc(NCCO)nc(-n2nc(C)cc2C)n1` the inhibition was 1.56%. For `Cc1occc1C(=O)Nc1nnc(C(F)(F)F)s1`, the inhibition was -11.4%. Compound `C(#Cc1ccc2c(c1)COc1c3ccccc3nn1-2)c1ccccc1` has an inhibition of -2.59%. With `C#Cc1ccc2c(c1)COc1c3ccccc3nn1-2` the inhibition was 26.7%. `COc1ccc(C(CNC(=O)Nc2ccc(Cl)cc2)N2CCN(C)CC2)cc1` (stereo not given) gave an inhibition of 6.3%. `COc1cccc(NC(=O)[C@@H]2CCCN2C(=O)C2CCN(S(=O)(=O)c3ccc(C)cc3)CC2)c1` showed an inhibition of -6.02%. Work on `CC(C)(C)Nc1nc(N2CCCC2)nc(N2CCCC2)n1` yielded an inhibition of 8.96%. With `CCNc1nc(NC(C)(C)C)nc(N2CCCC2)n1` the inhibition was 12.8%. `O=C(COc1ccccc1Br)c1ccc2c(c1)OCO2` showed an inhibition of -8.06%. In the case of `C/C(=N\NC(=S)Nc1cccc(C)c1)c1cc2ccccc2o1`, the inhibition is reported as 67.2%. Work on `CC/C(=N\NC(=S)Nc1cccc(C)c1)c1ccccc1` yielded an inhibition of 4.58%. In the case of `Cc1ccc2cc(C)c3nnc(SCC(=O)N4CCN(C(=O)c5ccco5)CC4)n3c2c1`, the inhibition is reported as -3.44%. In the case of `COc1ccc(Cl)cc1NC(=O)CSc1nc(Nc2ccccc2)nc(N2CCOCC2)n1`, the inhibition is reported as -3.97%. Compound `O=C(CSc1nc(Nc2ccccc2)nc(N2CCOCC2)n1)Nc1ccccc1Cl` has an inhibition of -2.86%. Work on `COc1ccccc1OCCNC(=O)C1CC(=O)N(Cc2ccc(C)cc2)C1` (stereo not given) yielded an inhibition of -0.95%. Compound `Cc1csc(SCC(=O)NC(=O)NCc2ccccc2)n1` has an inhibition of -2.35%. Work on `O=C(NC(=S)Nc1ccc2oc(=O)ccc2c1)c1cccc(Cl)c1` yielded an inhibition of 5.43%. With `CC(C)(C)N=C1NC(=NC(C)(C)C)c2ccccc21` the inhibition was 1.58%. Compound `Cc1ccc(NC(=O)CCc2ccc(C)o2)cc1` has an inhibition of 23.4%. Work on `Cc1cccc(NC(=O)CCc2ccc(C)o2)c1` yielded an inhibition of -15.4%. `CCOc1ccc(N(CC(=O)NC2CCCC2)C(=O)CCCC(=O)Nc2ccccn2)cc1` gave an inhibition of -1.21%. With `CCCNC(=O)c1cc2c3ccccc3n(C)c2s1` the inhibition was -14.8%. Compound `CCc1cc(C(=O)NNC(=O)CCN2CCN(c3ccccc3)CC2)sc1C` has an inhibition of -4.59%. Work on `CCc1cc(C(=O)NCC2CCCO2)sc1C` (stereo not given) yielded an inhibition of -1.92%. With `CC(=O)NNC(=O)c1cc2c3ccccc3n(C)c2s1` the inhibition was -4.02%.
